Results filed as inconclusive are left out. The source made the active and inactive calls. How the source made its calls: active means hit-call score of the fitted dose curve at least 0.9, where 1 is the maximum; inconclusive means response in the unintended direction; inactive means score below 0.9.
Assays:
[1] = Tanguay_ZF_120hpf_EYE_legacy: (Legacy) Oregon State University Tanguay Lab 120 Hour Post-fertilization zebrafish Assay for Eye Malformation (AID 2283636);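 further: binary presence or absence of eye malformation scored by brightfield in 120 hpf larvae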
Method in brief: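 Dechorionated wild-type Tropical 5D zebrafish embryos were exposed statically from 6 hpf, one per well, to 120 hpf at 28C in sealed, foil-covered plates with 0.64% DMSO. Eye malformation was scored present/absent by brightfield microscopy against DMSO controls.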

[2] = Tanguay_ZF_120hpf_SNOU_legacy: (Legacy) Oregon State University Tanguay Lab 120 Hour Post-fertilization zebrafish Assay for Snout Malformation (AID 2283637)
Method in brief: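 Tropical 5D wild-type zebrafish embryos, dechorionated with pronase at 4 hpf, were exposed singly from 6 hpf to 120 hpf statically at 28C in 0.64% DMSO. Snout malformation was scored present/absent by brightfield microscopy, fitted against DMSO.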

[3] = Tanguay_ZF_120hpf_JAW_legacy: (Legacy) Oregon State University Tanguay Lab 120 Hour Post-fertilization zebrafish Assay for Jaw Malformation (AID 2283638)
Method in brief: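 Wild-type 5D embryos, chorion removed at 4 hpf, dosed singly from 6 hpf; 28C static, sealed, foil-covered, to 120 hpf. Endpoint: jaw defect yes/no (brightfield); mortality excludes scoring.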

[4] = Tanguay_ZF_120hpf_OTIC_legacy: (Legacy) Oregon State University Tanguay Lab 120 Hour Post-fertilization zebrafish Assay for Otic Vesicle Malformation (AID 2283639)
Method in brief: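 Otic vesicle malformation is read as a yes/no morphology call at 120 hpf. Exposure is static at 28C with 0.64% (vol/vol) DMSO; embryos that die are excluded from non-mortality endpoints.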

[5] = Tanguay_ZF_120hpf_PE_legacy: (Legacy) Oregon State University Tanguay Lab 120 Hour Post-fertilization zebrafish Assay for Pericardial Edema (AID 2283640)
Method in brief: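 Zebrafish larvae are exposed from early development to 120 hpf at 28C, with 0.64% DMSO final. Each surviving larva receives a yes/no pericardial edema call by brightfield imaging, analysed relative to the DMSO baseline.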

[6] = Tanguay_ZF_120hpf_BRAI_legacy: (Legacy) Oregon State University Tanguay Lab 120 Hour Post-fertilization zebrafish Assay for Brain Malformation (AID 2283641)
Method in brief: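 Static exposure of staged wild-type embryos until 120 hpf, kept at 28C with light excluded and final DMSO of 0.64% (vol/vol). Presence or absence of brain malformation was noted under brightfield; mortality precluded scoring.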

[7] = Tanguay_ZF_120hpf_SOMI_legacy: (Legacy) Oregon State University Tanguay Lab 120 Hour Post-fertilization zebrafish Assay for Somite Malformation (AID 2283647)
Method in brief: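 Somitogenesis defects are recorded as binary calls in whole larvae at 120 hpf after continuous static chemical exposure starting at 6 hpf in dechorionated 5D embryos. DMSO serves as negative control and baseline.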

[8] = Tanguay_ZF_120hpf_CFIN_legacy: (Legacy) Oregon State University Tanguay Lab 120 Hour Post-fertilization zebrafish Assay for Caudal Fin Malformation (AID 2283649)
Method in brief: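 Single dechorionated 5D wild-type embryos are dosed at 6 hpf (final DMSO 0.64%) and held statically at 28C. Caudal fin malformation is recorded as present or absent at 120 hpf under brightfield, excluding dead embryos.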

[9] = Tanguay_ZF_120hpf_PIG_legacy: (Legacy) Oregon State University Tanguay Lab 120 Hour Post-fertilization zebrafish Assay for Pigmentation Malformation (AID 2283650)
Method in brief: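 Tropical 5D wild-type zebrafish embryos, dechorionated with pronase at 4 hpf, were exposed singly from 6 hpf to 120 hpf statically at 28C in sealed, dark plates with 0.64% DMSO; pigmentation scored present/absent by brightfield microscopy, fitted against DMSO.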

[10] = Tanguay_ZF_120hpf_SWIM_legacy: (Legacy) Oregon State University Tanguay Lab 120 Hour Post-fertilization zebrafish Assay for Swim Bladder Malformation (AID 2283654);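 further: swim bladder malformation in each larva scored yes or no under brightfield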
Method in brief: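 Dechorionated Tropical 5D wild-type embryos, placed singly from 6 hpf, were statically exposed at 28C to 120 hpf with 0.64% DMSO final; swim bladder malformation was scored present/absent by brightfield microscopy, gain of signal relative to DMSO controls.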

[11] = Tanguay_ZF_120hpf_TRUN_legacy: (Legacy) Oregon State University Tanguay Lab 120 Hour Post-fertilization zebrafish Assay for Truncated Body (AID 2283655)
Method in brief: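 Single dechorionated zebrafish embryos received test chemical from 6 hpf in 0.64% DMSO, kept at 28C. At 120 hpf, brightfield inspection noted any truncated body.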

[12] = Tanguay_ZF_120hpf_NC_legacy: (Legacy) Oregon State University Tanguay Lab 120 Hour Post-fertilization zebrafish Assay for Notochord and Tail Malformation (AID 2283656)
Method in brief: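 Dechorionated 5D zebrafish, 1/well from 6 hpf; static exposure to 120 hpf, 28C, sealed, dark; final DMSO 0.64% v/v. NC scored binary (present/absent); dead embryos not scored. Fit vs DMSO baseline, gain direction.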

[13] = system: Thyroperoxidase (TPO), gene 54314; assay: CCTE_Simmons_AUR_rTPO: CCTE's Amplex UltraRed Assay for Thyroperoxidase (TPO) Inhibition, Simmons Lab (AID 2283662);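 on AC50: potency for loss of signal meaning inhibition of peroxidase activity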
Method in brief: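 Rat thyroid microsomal TPO + 25 uM AUR in 200 mM K phosphate; cpd 5 nM–87.5 uM [final], 8 conc, 0.5% DMSO; 300 uM H2O2 starts rxn; 37C dark 30 min; endpoint FI 544/590 nm; n=3.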

[14] = CCTE_Simmons_CellTiterGLO_HEK293T: Viability Assessment in CCTE's Assays for Thyroperoxidase (TPO) Inhibition, Simmons Lab (AID 2283665);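 on AC50: cells exposed to compound for 24 h before readout; actives reduce ATP signal below DMSO vehicle meaning cytotoxicity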
Method in brief: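 Cytotoxicity counter-screen: human HEK293T cells in low-serum (1% FBS) medium receive test chemical, 5 nM to 87.5 uM final, for 24 h; ATP is quantified by luciferase luminescence.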

[15] = Tanguay_ZF_120hpf_CIRC_legacy: (Legacy) Oregon State University Tanguay Lab 120 Hour Post-fertilization zebrafish Assay for Circulatory Malformation (AID 2283651)
Method in brief: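 Using wild-type Tropical 5D zebrafish, we exposed dechorionated embryos from 6 to 120 hpf in embryo medium with 0.64% DMSO. Circulatory defects were scored as present or absent; 5uM trimethyltin chloride served as positive control.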

[16] = Tanguay_ZF_120hpf_PFIN_legacy: (Legacy) Oregon State University Tanguay Lab 120 Hour Post-fertilization zebrafish Assay for Pectoral Fin Malformation (AID 2283648);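 further: each larva judged yes or no for fin defect by brightfield with dead larvae skipped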
Method in brief: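 Tropical 5D wild-type embryos, dechorionated with pronase at 4 hpf, were placed singly in wells at 6 hpf and statically exposed until 120 hpf at 28C, sealed and dark, with 0.64% (vol/vol) final DMSO; pectoral fin malformation scored present/absent.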

Measured: AC50

NCc1cccc(C2CCN(C(=O)c3ccc(C#Cc4ccccc4F)o3)CC2)c1
active: [14] 9.98 µM
not listed: [15] | [16]
inactive: all other assays above

CN(C)C(=O)C1(N2CCCCC2)CCN(CC[C@@]2(c3ccc(Cl)c(Cl)c3)CN(C(=O)c3ccccc3)CCO2)CC1
not listed: [13] | [14] | [16]
inactive: all other assays above

CO[C@H]1/C=C/O[C@@]2(C)Oc3c(C)c(O)c4c(O)c(c(/C=N/N5CCN(C)CC5)c(O)c4c3C2=O)NC(=O)/C(C)=C\C=C\[C@H](C)[C@H](O)[C@@H](C)[C@@H](O)[C@@H](C)[C@H](OC(C)=O)[C@@H]1C
active: [13] 3.3 µM
not listed: [6] | [12] | [16]
inactive: all other assays above

Cc1oc2c(NC(=O)c3c(Cl)cccc3Cl)cccc2c1C(C)(C)O
not listed: [13] | [14]
inactive: all other assays above

— PubChem BioAssay (EPA / NIEHS)
